# Experimental data taken from PubChem BioAssay (NCI).
# Compounds without any hit were thinned out: in the full panel of roughly 79,000, 15% have a hit. Values without a mark were called inactive. Active and inactive are the calls of the source. No stated cut-off is given here; in the data, active means growth inhibition above about 70%; inactive means the rest.
# Key:
# [1] = NCI Yeast Anticancer Drug Screen. Data for the rad52 strain (AID 147);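 further: 0% = growth of vehicle-treated control cultures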; conditions: S. cerevisiae rad52 mutant growth inhibition, stronger effect = higher value
# Method in brief: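 Genetically altered yeast (DNA damage repair defect) treated with compound; inhibition calculated relative to vehicle.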
# [2] = NCI Yeast Anticancer Drug Screen. Data for the wt1 strain (AID 149);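 further: 0% = growth of vehicle-treated wt1 cultures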; conditions: S. cerevisiae wt1 strain (SPY 50644) growth inhibition, stronger effect = higher value
# Method in brief: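 Each compound is tested on wt1 yeast and the loss of growth versus vehicle gives the inhibition value.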
# [3] = NCI Yeast Anticancer Drug Screen. Data for the rad50EPP+ strain (AID 151);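 further: 0% = growth of vehicle-treated control cultures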; conditions: S. cerevisiae rad50 mutant strain, stronger effect = higher value
# Method in brief: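 Strain rad50EPP+; compound exposure; % growth inhibition vs vehicle.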
# [4] = NCI Yeast Anticancer Drug Screen. Data for the mgt1 strain (AID 153); conditions: S. cerevisiae mgt1 mutant growth inhibition, stronger effect = higher value
# Method in brief: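 Read-out: yeast growth inhibition vs vehicle control. Strain mgt1, drawn from a panel altered in DNA damage repair or cell cycle control.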
# [5] = NCI Yeast Anticancer Drug Screen. Data for the rad50 strain (AID 155);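 further: 0% = growth of vehicle-only cultures of the same strain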; conditions: S. cerevisiae rad50 strain growth inhibition, stronger effect = higher value
# Method in brief: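 Vehicle-treated cultures provide the reference for the growth inhibition reported for compound-exposed, repair-deficient yeast.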
# [6] = NCI Yeast Anticancer Drug Screen. Data for the mec2-1 strain (AID 157); conditions: S. cerevisiae mec2-1 strain, stronger effect = higher value
# Method in brief: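 Cells of the genetically defined mec2-1 yeast strain are incubated with test compound. Inhibition of growth is calculated against vehicle-treated controls.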
# [7] = NCI Yeast Anticancer Drug Screen. Data for the rad14 strain (AID 159);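 further: 0% = growth of vehicle-treated control cultures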; conditions: S. cerevisiae rad14 strain growth inhibition, stronger effect = higher value
# Method in brief: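 Inhibition of growth is reported for a repair-deficient yeast mutant following compound treatment, calculated relative to cultures that received vehicle.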
# [8] = NCI Yeast Anticancer Drug Screen. Data for the sgs1 mgt1 strain (AID 161);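 further: 0% = growth of cultures given vehicle only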; conditions: S. cerevisiae sgs1 mgt1 strain, stronger effect = higher value
# Method in brief: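 Test agents were incubated with a DNA-repair-mutant yeast strain. Growth was then read and compared against vehicle-treated controls.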
# [9] = NCI Yeast Anticancer Drug Screen. Data for the CLN2oe strain (AID 163);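 further: 0% = growth of vehicle-only control cultures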; conditions: S. cerevisiae CLN2oe strain, stronger effect = higher value
# Method in brief: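 Strain altered in cell-cycle control, incubated with compound; growth compared to solvent-treated controls.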
# [10] = NCI Yeast Anticancer Drug Screen. Data for the cln2 rad14 strain (AID 165);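 further: 0% = growth equal to vehicle treated cultures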; conditions: S. cerevisiae cln2 rad14 strain, stronger effect = higher value
# Method in brief: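 The screen exposed genetically defined yeast (cln2 rad14) to test compounds and scored growth inhibition relative to vehicle-treated controls.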
# [11] = NCI Yeast Anticancer Drug Screen. Data for the bub3 strain (AID 167); conditions: S. cerevisiae bub3 mutant strain, stronger effect = higher value
# Method in brief: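 Mutant yeast screening strain plus compound; vehicle-treated cultures serve as the 0% inhibition reference.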
# [12] = NCI Yeast Anticancer Drug Screen. Data for the wt2 strain (AID 169); conditions: S. cerevisiae wt2 strain growth inhibition, stronger effect = higher value
# Method in brief: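 Steps: yeast strain treated with compound; growth recorded; inhibition calculated relative to cultures given vehicle alone.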
# [13] = NCI Yeast Anticancer Drug Screen. Data for the mlh1 strain (AID 171);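 further: 0% = growth of vehicle-treated control cultures of the same strain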; conditions: S. cerevisiae mlh1 strain growth inhibition, stronger effect = higher value
# Method in brief: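 Yeast screen: mutant strain plus compound, growth scored against vehicle control wells.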
# [14] = NCI Yeast Anticancer Drug Screen. Data for the sgs1 strain (AID 173);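 further: 0% = growth of vehicle-only control cultures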; conditions: S. cerevisiae sgs1 mutant, stronger effect = higher value
# Method in brief: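 Inhibition of yeast growth served as the measure. The mutant strain was treated with each compound, and growth was normalised to cultures receiving vehicle alone.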
# [15] = NCI Yeast Anticancer Drug Screen. Data for the mlh1 rad18 strain (AID 175); conditions: S. cerevisiae mlh1 rad18 strain growth inhibition, stronger effect = higher value
# Method in brief: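 Compound-treated yeast growth, normalised to vehicle controls. Strain bears defined DNA repair mutations.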
# [16] = NCI Yeast Anticancer Drug Screen. Data for the rad18 strain (AID 177); conditions: S. cerevisiae rad18 mutant growth inhibition, stronger effect = higher value
# Method in brief: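 Inhibition values reflect reduced yeast growth compared with vehicle-treated controls, using a strain engineered with a DNA damage repair defect.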
# [17] = at 5.0 µM (retest, dose inferred, filed as 0.5)
# [18] = at 50.0 µM (retest, dose inferred, filed as 5.0)
compound,measurement,setting,value
N#Cc1nc(Nc2ccc(Cl)cc2)sc1N,growth inhibition,[1]; at 1.2 µM,-33%
same,growth inhibition,[1]; at 3.7 µM,-29%
same,growth inhibition,[1]; at 11.0 µM,-25%
same,growth inhibition,[1]; at 33.0 µM,32%
same,growth inhibition,[1]; at 100.0 µM,80% (active)
same,growth inhibition,[2]; at 1.2 µM,-6%
same,growth inhibition,[2]; at 3.7 µM,-4%
same,growth inhibition,[2]; at 11.0 µM,-16%
same,growth inhibition,[2]; at 33.0 µM,41%
same,growth inhibition,[2]; at 100.0 µM,73% (active)
same,growth inhibition,[3]; at 1.2 µM,-36%
same,growth inhibition,[3]; at 3.7 µM,-27%
same,growth inhibition,[3]; at 11.0 µM,-17%
same,growth inhibition,[3]; at 33.0 µM,-1%
same,growth inhibition,[3]; at 100.0 µM,36%
same,growth inhibition,[4]; at 1.2 µM,-6%
same,growth inhibition,[4]; at 3.7 µM,-10%
same,growth inhibition,[4]; at 11.0 µM,1%
same,growth inhibition,[4]; at 33.0 µM,80% (active)
same,growth inhibition,[4]; at 100.0 µM,94% (active)
same,growth inhibition,[5]; at 1.2 µM,-4%
same,growth inhibition,[5]; at 3.7 µM,-9%
same,growth inhibition,[5]; [17],18%
same,growth inhibition,[5]; at 11.0 µM,-1%
same,growth inhibition,[5]; at 33.0 µM,27%
same,growth inhibition,[5]; [18],-8%
same,growth inhibition,[5]; at 50.0 µM,89.2% (active)
same,growth inhibition,[5]; at 100.0 µM,61%
same,growth inhibition,[6]; at 1.2 µM,-37%
same,growth inhibition,[6]; at 3.7 µM,-8%
same,growth inhibition,[6]; [17],8%
same,growth inhibition,[6]; at 11.0 µM,-15%
same,growth inhibition,[6]; at 33.0 µM,19%
same,growth inhibition,[6]; [18],53%
same,growth inhibition,[6]; at 50.0 µM,36.1%
same,growth inhibition,[6]; at 100.0 µM,42%
same,growth inhibition,[7]; at 1.2 µM,-31%
same,growth inhibition,[7]; at 3.7 µM,-19%
same,growth inhibition,[7]; at 11.0 µM,-16%
same,growth inhibition,[7]; at 33.0 µM,34%
same,growth inhibition,[7]; at 100.0 µM,91% (active)
same,growth inhibition,[8]; [17],9%
same,growth inhibition,[8]; [18],30%
same,growth inhibition,[8]; at 50.0 µM,76.2% (active)
same,growth inhibition,[9]; at 1.2 µM,25%
same,growth inhibition,[9]; at 3.7 µM,20%
same,growth inhibition,[9]; at 11.0 µM,27%
same,growth inhibition,[9]; at 33.0 µM,58%
same,growth inhibition,[9]; at 100.0 µM,44%
same,growth inhibition,[10]; [17],39%
same,growth inhibition,[10]; [18],92% (active)
same,growth inhibition,[10]; at 50.0 µM,84.6% (active)
same,growth inhibition,[11]; at 1.2 µM,18%
same,growth inhibition,[11]; at 3.7 µM,23%
same,growth inhibition,[11]; [17],10%
same,growth inhibition,[11]; at 11.0 µM,17%
same,growth inhibition,[11]; at 33.0 µM,32%
same,growth inhibition,[11]; [18],70% (active)
same,growth inhibition,[11]; at 50.0 µM,86% (active)
same,growth inhibition,[11]; at 100.0 µM,94% (active)
same,growth inhibition,[12]; at 1.2 µM,-20%
same,growth inhibition,[12]; at 3.7 µM,-36%
same,growth inhibition,[12]; at 11.0 µM,-20%
same,growth inhibition,[12]; at 33.0 µM,81% (active)
same,growth inhibition,[12]; at 100.0 µM,84% (active)
same,growth inhibition,[13]; at 1.2 µM,1%
same,growth inhibition,[13]; at 3.7 µM,27%
same,growth inhibition,[13]; at 11.0 µM,21%
same,growth inhibition,[13]; at 33.0 µM,64%
same,growth inhibition,[13]; at 100.0 µM,94% (active)
same,growth inhibition,[14]; at 1.2 µM,-20%
same,growth inhibition,[14]; at 3.7 µM,-13%
same,growth inhibition,[14]; at 11.0 µM,-2%
same,growth inhibition,[14]; at 33.0 µM,-1%
same,growth inhibition,[14]; at 100.0 µM,40%
same,growth inhibition,[15]; [17],-29%
same,growth inhibition,[15]; [18],-24%
same,growth inhibition,[15]; at 50.0 µM,49.9%
same,growth inhibition,[16]; at 1.2 µM,-17%
same,growth inhibition,[16]; at 3.7 µM,-17%
same,growth inhibition,[16]; at 11.0 µM,-3%
same,growth inhibition,[16]; at 33.0 µM,44%
same,growth inhibition,[16]; at 100.0 µM,91% (active)
